PubChem BioAssay (Tox21)
Inconclusive results are not listed. Active and inactive are the calls of the source. Unless noted, calls come from the whole dose curve; as a rule, active = well fitted curve in the direction sought with a large enough effect in the repeat runs; inconclusive = weak or mixed curves; inactive = no such curve, though single readings can be large; an effect the other way counts as inactive or inconclusive.

Assays:
[1] = qHTS assay to identify aromatase inhibitors - cell viability counter screen (AID 743084);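 note: cells stimulated with testosterone during compound exposure; nearly all actives have a fitted effect of over 55% in size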
[2] = target: Aryl hydrocarbon receptor (Homo sapiens) (UniProt P35869); experiment: qHTS assay to identify small molecule that activate the aryl hydrocarbon receptor (AhR) signaling pathway (AID 743085);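 note: HG2L7.5c1 human HepG2 liver cells with stably integrated DRE-driven firefly reporter; series mostly up to about 70 µM; nearly all actives have a fitted effect of over 15% in size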
Aryl hydrocarbon receptor (Homo sapiens), sequence (P35869 whole entry, looked up): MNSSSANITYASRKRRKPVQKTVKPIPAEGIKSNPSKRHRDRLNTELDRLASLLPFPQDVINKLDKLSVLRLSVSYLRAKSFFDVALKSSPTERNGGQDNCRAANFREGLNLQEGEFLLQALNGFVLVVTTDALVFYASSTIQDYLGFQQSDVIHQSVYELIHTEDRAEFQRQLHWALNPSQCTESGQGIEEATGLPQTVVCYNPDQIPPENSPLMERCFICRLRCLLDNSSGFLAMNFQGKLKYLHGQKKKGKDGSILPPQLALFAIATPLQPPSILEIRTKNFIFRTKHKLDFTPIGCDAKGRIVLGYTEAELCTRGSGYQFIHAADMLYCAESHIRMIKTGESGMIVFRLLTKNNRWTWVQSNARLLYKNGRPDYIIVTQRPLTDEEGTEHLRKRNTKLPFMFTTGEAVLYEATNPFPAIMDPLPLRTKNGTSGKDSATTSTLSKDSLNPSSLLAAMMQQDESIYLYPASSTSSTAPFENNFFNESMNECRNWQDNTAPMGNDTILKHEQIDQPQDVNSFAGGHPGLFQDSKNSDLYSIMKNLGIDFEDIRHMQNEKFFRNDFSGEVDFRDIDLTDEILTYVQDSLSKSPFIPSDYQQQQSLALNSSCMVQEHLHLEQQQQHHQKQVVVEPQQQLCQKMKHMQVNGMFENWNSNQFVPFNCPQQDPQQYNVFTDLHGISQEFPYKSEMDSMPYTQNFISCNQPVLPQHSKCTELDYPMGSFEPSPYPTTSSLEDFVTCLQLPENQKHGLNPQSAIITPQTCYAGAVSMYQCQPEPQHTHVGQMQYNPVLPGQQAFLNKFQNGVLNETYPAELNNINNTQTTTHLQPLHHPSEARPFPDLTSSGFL
Summary of the method: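 Measured in HG2L7.5c1 cells: CellTiter-Fluor signal (30 min incubation, 37C) for viability, then luciferase luminescence (30 min, room temperature). Compound contact time was 24 h at 37C, following a 5 h pre-incubation.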

[3] = qHTS assay to identify small molecule that activate the aryl hydrocarbon receptor (AhR) signaling pathway - cell viability counter screen (AID 743086);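 note: HepG2 liver cells carrying the AhR DRE luciferase reporter; series mostly up to about 70 µM; nearly all actives have a fitted effect of over 45% in size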
Summary of the method: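 HepG2-AhR-luc (HG2L7.5c1) cells, 4000/well, treated 24 h at 37 C with compound; viability measured as CellTiter-Fluor fluorescence after 30 min in the same wells as the luciferase read.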

[4] = target: Peroxisome proliferator-activated receptor gamma (Homo sapiens) (UniProt P37231); experiment: qHTS assay to identify small molecule antagonists of the peroxisome proliferator-activated receptor gamma (PPARg) signaling pathway (AID 743191; calls by dose curve; note: series mostly up to about 63 µM; nearly all actives have a fitted effect of over 30% in size)
Peroxisome proliferator-activated receptor gamma (Homo sapiens), sequence (P37231 whole entry, looked up): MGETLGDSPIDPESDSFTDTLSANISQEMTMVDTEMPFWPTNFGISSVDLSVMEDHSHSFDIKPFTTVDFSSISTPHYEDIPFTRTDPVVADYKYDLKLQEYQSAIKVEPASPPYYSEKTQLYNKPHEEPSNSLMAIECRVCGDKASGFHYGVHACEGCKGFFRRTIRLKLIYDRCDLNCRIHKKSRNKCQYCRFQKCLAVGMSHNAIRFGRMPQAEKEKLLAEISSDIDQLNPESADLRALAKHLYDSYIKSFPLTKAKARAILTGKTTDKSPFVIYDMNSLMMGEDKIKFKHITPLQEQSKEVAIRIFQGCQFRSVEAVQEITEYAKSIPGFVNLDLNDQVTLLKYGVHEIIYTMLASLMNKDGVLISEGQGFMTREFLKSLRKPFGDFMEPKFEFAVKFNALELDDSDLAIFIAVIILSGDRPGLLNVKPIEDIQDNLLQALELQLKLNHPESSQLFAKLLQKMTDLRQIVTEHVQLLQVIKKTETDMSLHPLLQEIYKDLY
Summary of the method: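 GeneBLAzer PPARg UAS-bla HEK293H cells, 5 h post-plating, exposed to compounds 17 h at 37C. LiveBLAzer B/G FRET substrate added for 1 h at room temperature; beta-lactamase reporter read by fluorescence intensity.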

[5] = qHTS assay to identify small molecule antagonists of the peroxisome proliferator-activated receptor gamma (PPARg) signaling pathway - cell viability counter screen (AID 743194); note: nearly all actives have a fitted effect of over 55% in size
Summary of the method: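 Cytotoxicity counter screen in PPARg-bla HEK293H cells, same wells as reporter assay. Compounds plus 50 nM rosiglitazone (final) for 17 h at 37 C, then viability read by CellTiter-Glo luminescence.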

[6] = qHTS assay for small molecule agonists of the antioxidant response element (ARE) signaling pathway (AID 743202; active = well fitted activation curve with a large enough effect in the signal ratio in the repeat runs, not every such curve was filed as active; the % refers to the signal ratio)
Summary of the method: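 HepG2 ARE-bla cells; 16 h treatment at 37 C; FRET-based beta-lactamase fluorescence read after 2 h substrate incubation at room temperature.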

[7] = qHTS assay for small molecule agonists of the antioxidant response element (ARE) signaling pathway - cell viability counter screen (AID 743203; calls by dose curve; note: nearly all actives have a fitted effect of over 55% in size)
Summary of the method: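 Viability counter screen: stably transfected ARE-bla HepG2 line, 16 hrs compound exposure at 37C/5% CO2, ATP-based CellTiter-Glo luminescence measured in the reporter wells.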

[8] = qHTS assay for small molecule activators of the heat shock response signaling pathway - cell viability counter screen (AID 743209); note: nearly all actives have a fitted effect of over 50% in size
Summary of the method: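 Viability of HSE-bla HeLa cells is measured with CellTiter-Glo in the wells already used for the reporter read. Compound exposure lasts 5 h at 37 C, and luminescence is read after 30 min at room temperature.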

[9] = qHTS assay to identify small molecule agonists of the peroxisome proliferator-activated receptor delta (PPARd) signaling pathway - cell viability counter screen (AID 743211); note: nearly all actives have a fitted effect of over 55% in size
Summary of the method: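 Following 5 h plating at 37 C and 5% CO2, PPARd UAS-bla HEK293H cells took up test compounds for 17 h. Viability was quantified by luminescence 30 min after CellTiter-Glo addition at room temperature.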

[10] = target: Peroxisome proliferator-activated receptor delta (Homo sapiens) (UniProt Q03181); experiment: qHTS assay to identify small molecule agonists of the peroxisome proliferator-activated receptor delta (PPARd) signaling pathway (AID 743212; calls by dose curve)
Peroxisome proliferator-activated receptor delta (Homo sapiens), sequence (Q03181 whole entry, looked up): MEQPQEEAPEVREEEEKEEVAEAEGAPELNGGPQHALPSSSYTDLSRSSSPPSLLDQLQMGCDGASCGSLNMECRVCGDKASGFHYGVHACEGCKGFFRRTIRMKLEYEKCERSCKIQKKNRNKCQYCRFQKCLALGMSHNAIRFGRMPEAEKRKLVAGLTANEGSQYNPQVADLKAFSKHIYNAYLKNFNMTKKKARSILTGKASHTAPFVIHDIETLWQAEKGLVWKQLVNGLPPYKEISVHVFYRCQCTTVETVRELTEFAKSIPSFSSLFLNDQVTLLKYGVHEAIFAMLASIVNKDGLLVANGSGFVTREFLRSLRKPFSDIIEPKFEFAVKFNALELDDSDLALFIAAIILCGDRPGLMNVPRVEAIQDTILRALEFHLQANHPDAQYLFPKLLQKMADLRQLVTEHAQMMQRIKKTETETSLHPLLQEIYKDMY
Summary of the method: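 Tox21 library screened in GeneBLAzer PPARd UAS-bla HEK293H cells. After compound treatment at 37 C, a FRET-based beta-lactamase substrate was applied for 2 h and fluorescence recorded.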

[11] = qHTS assay to identify small molecule antagonists of the peroxisome proliferator-activated receptor delta (PPARd) signaling pathway - cell viability counter screen (AID 743213); note: nearly all actives have a fitted effect of over 50% in size
Summary of the method: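 Same-well viability: cells pre-incubated 5 h, dosed with compound plus 300 nM L165041, kept 17 h at 37 C, FRET substrate 2 h RT, then CellTiter-Glo 30 min RT and luminescence.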

[12] = target: Peroxisome proliferator-activated receptor delta (Homo sapiens) (UniProt Q03181); experiment: qHTS assay to identify small molecule antagonists of the peroxisome proliferator-activated receptor delta (PPARd) signaling pathway (AID 743215; active = well fitted inhibition curve with a large enough effect in the signal ratio in the repeat runs, not every such curve was filed as active; the % refers to the signal ratio;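 note: cells stimulated with agonist L165041 at 300 nM final during compound exposure; series mostly up to about 62 µM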)
Summary of the method: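 Plated HEK293H PPARd-bla cells rested 5 h at 37 C and 5% CO2. Compound, then agonist L165041 at 300 nM final, was added; 17 h at 37 C followed. Substrate loading, 2 h room temperature, fluorescence measured.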

[13] = qHTS assay to identify small molecule agonists of the farnesoid-X-receptor (FXR) signaling pathway - cell viability counter screen (AID 743218); note: nearly all actives have a fitted effect of over 45% in size
Summary of the method: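 Viability of FXR-bla HEK 293T cells is measured by ATP-based CellTiter-Glo luminescence following 16 h compound treatment at 37 C and a prior 2 h room-temperature beta-lactamase substrate step.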

[14] = qHTS assay to identify small molecule antagonists of the farnesoid-X-receptor (FXR) signaling pathway - cell viability counter screen (AID 743221; active = well fitted cell-killing curve with a large enough effect in the repeat runs, not every such curve was filed as active; note: nearly all actives have a fitted effect of over 50% in size)
Summary of the method: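 Compound effects on cell number were measured as CellTiter-Glo luminescence in HEK 293T cells expressing FXR-UAS-bla, after 16 h at 37 C with 50 uM CDCA (final).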

[15] = target: Vitamin D3 receptor (Homo sapiens) (UniProt P11473); experiment: qHTS assay to identify small molecule agonists of the vitamin D receptor (VDR) signaling pathway (AID 743222; calls by dose curve)
Vitamin D3 receptor (Homo sapiens), sequence (P11473 whole entry, looked up): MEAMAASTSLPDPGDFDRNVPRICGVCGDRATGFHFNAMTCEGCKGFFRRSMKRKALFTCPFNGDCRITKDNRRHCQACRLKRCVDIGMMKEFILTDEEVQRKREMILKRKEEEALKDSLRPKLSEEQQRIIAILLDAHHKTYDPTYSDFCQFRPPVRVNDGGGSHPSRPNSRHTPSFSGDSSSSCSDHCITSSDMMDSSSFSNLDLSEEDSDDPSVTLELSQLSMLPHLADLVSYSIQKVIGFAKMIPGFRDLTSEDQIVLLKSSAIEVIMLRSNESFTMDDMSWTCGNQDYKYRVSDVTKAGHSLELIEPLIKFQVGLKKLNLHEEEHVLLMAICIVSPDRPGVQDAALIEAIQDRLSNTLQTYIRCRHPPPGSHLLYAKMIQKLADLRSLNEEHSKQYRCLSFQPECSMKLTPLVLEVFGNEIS
Summary of the method: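 Fluorescence from cleaved LiveBLAzer B/G FRET substrate served as readout. VDR-bla cells had been treated 16 h at 37C with test compounds in DMSO, following a 4 h settling period, and substrate was loaded for 2 h at RT.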

[16] = target: Vitamin D3 receptor (Homo sapiens) (UniProt P11473); experiment: qHTS assay to identify small molecule antagonists of the vitamin D receptor (VDR) signaling pathway (AID 743223; active = well fitted inhibition curve with a large enough effect in the signal ratio in the repeat runs, not every such curve was filed as active; the % refers to the signal ratio)
Summary of the method: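 Beta-lactamase activity in VDR-bla cells is measured by FRET substrate fluorescence (2 h, room temperature) after cells spend 16 h at 37C with test compound and 3 nM final 1alpha,25-dihydroxyvitamin D3.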

[17] = qHTS assay for small molecule activators of the heat shock response signaling pathway (AID 743210; active = well fitted activation curve with a large enough effect in the signal ratio in the repeat runs, with a control signal flat, not every such curve was filed as active; the % refers to the signal ratio;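 note: HeLa cells with beta-lactamase reporter driven by heat shock elements; series mostly up to about 63 µM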)
Summary of the method: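 Following overnight attachment, HSE-bla HeLa cells received test compounds for 5 h at 37 C; beta-lactamase activity was then detected via FRET substrate fluorescence.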

[18] = target: Bile acid receptor (Homo sapiens) (UniProt Q96RI1); experiment: qHTS assay to identify small molecule antagonists of the farnesoid-X-receptor (FXR) signaling pathway (AID 743217; active = well fitted inhibition curve with a large enough effect in the signal ratio in the repeat runs, not every such curve was filed as active; the % refers to the signal ratio)
Bile acid receptor (Homo sapiens), sequence (Q96RI1 whole entry, looked up): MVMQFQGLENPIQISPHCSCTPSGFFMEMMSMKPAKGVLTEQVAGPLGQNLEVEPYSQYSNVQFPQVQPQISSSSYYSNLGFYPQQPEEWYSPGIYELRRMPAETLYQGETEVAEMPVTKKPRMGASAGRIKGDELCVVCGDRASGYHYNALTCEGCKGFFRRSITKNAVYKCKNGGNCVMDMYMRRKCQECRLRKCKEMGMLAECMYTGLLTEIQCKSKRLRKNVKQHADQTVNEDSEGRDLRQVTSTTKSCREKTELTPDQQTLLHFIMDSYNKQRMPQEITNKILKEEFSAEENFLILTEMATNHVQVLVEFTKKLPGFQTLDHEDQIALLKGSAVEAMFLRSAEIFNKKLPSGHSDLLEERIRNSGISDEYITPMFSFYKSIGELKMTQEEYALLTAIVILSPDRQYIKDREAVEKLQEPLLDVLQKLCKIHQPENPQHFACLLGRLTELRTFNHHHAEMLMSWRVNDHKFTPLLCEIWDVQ
Summary of the method: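 Screen of the Tox21 10K library in quantitative HTS format using FXR-UAS-bla HEK 293T reporter cells. Agonist chenodeoxycholic acid, 50 uM final, added with compounds; 16 h incubation at 37 °C; beta-lactamase FRET fluorescence measured.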

[19] = target: Bile acid receptor (Homo sapiens) (UniProt Q96RI1); experiment: qHTS assay to identify small molecule agonists of the farnesoid-X-receptor (FXR) signaling pathway (AID 743220; active = well fitted activation curve with a large enough effect in the signal ratio in the repeat runs, not every such curve was filed as active; the % refers to the signal ratio)
Summary of the method: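 FXR-UAS-bla HEK 293T cells carrying a UAS-driven beta-lactamase reporter were plated for 5 h at 37C/5% CO2, then exposed to DMSO-dissolved Tox21 10K compounds for 16 h at 37C. A LiveBLAzer B/G FRET substrate was loaded for 2 h at room temperature before fluorescence reading.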
% is set by controls: 0 for no effect and ±100 for the full control effect.

CC(=O)OCC(CCn1cnc2cnc(N)nc21)COC(C)=O
inactive: Potency [1] | Potency [2] | Potency [3] | Potency [4] | outcome [5] | Potency [6] | Potency [7] | outcome [8] | Potency [9] | outcome [10] | Potency [11] | Potency [12] | Potency [13] | Potency [14] | outcome [15] | outcome [16]

Nc1cc(=O)[nH]c(N)n1
inactive: Potency [1] | Potency [2] | Potency [3] | Potency [4] | outcome [5] | Potency [6] | Potency [7] | outcome [8] | outcome [17] | Potency [9] | Potency [11] | outcome [18] | outcome [19] | Potency [14] | outcome [15] | outcome [16]

NS(=O)(=O)c1cc(C(=O)O)cc(N2CCCC2)c1Oc1ccccc1
inactive: Potency [1] | Potency [2] | Potency [3] | outcome [5] | Potency [6] | Potency [7] | outcome [8] | outcome [17] | outcome [10] | Potency [11] | Potency [13] | Potency [14] | outcome [15] | outcome [16]

O=Cc1cccc([N+](=O)[O-])c1
inactive: Potency [1] | Potency [2] | Potency [3] | Potency [4] | outcome [5] | Potency [7] | outcome [8] | outcome [17] | Potency [9] | outcome [10] | Potency [11] | Potency [12] | Potency [13] | Potency [14] | outcome [15] | outcome [16]

CCN1CCC[C@H]1CNC(=O)c1cc(S(N)(=O)=O)ccc1OC
inactive: Potency [1] | Potency [2] | Potency [3] | Potency [4] | outcome [5] | Potency [6] | Potency [7] | outcome [8] | outcome [17] | Potency [9] | Potency [11] | Potency [13] | Potency [14] | outcome [15] | outcome [16]

CCCCCSCCCCC
inactive: Potency [1] | Potency [2] | Potency [3] | outcome [5] | Potency [6] | Potency [7] | outcome [8] | outcome [17] | Potency [9] | Potency [11] | Potency [12] | outcome [18] | Potency [13] | outcome [19] | Potency [14]

CS(=O)(=O)O
inactive: Potency [1] | Potency [2] | Potency [3] | outcome [5] | Potency [6] | Potency [7] | outcome [8] | outcome [17] | Potency [9] | outcome [18] | outcome [19] | Potency [14] | outcome [15] | outcome [16]

O=C(O)CN(CCOCCOCCN(CC(=O)O)CC(=O)O)CC(=O)O
inactive: Potency [1] | Potency [2] | Potency [3] | ratio activity, negative = inhibition [4] -4.72% [at 0.55 µM] | activity change, negative = cytotoxicity [5] 11.4% [at 0.55 µM] | activation [6] 8.1% [at 0.756 µM] | viability change, negative = cytotoxic [7] 1.75% [at 0.756 µM] | activity change, negative = cytotoxicity [8] -15.4% [at 0.55 µM] | activation [17] 0.198% [at 0.55 µM] | activity change, negative = cytotoxicity [9] 8.22% [at 0.55 µM] | viability change, negative = cytotoxic [11] 5.18% [at 0.575 µM] | ratio activity, negative = inhibition [12] 6.3% [at 0.575 µM] | viability change, negative = cytotoxic [13] -1.35% [at 0.55 µM] | activity change, negative = cytotoxicity [14] -3.69% [at 0.55 µM] | activation [15] 6.34% [at 0.554 µM] | activity change, negative = inhibition [16] 2.94% [at 0.628 µM]

CN1CCN(c2cc3c(cc2F)c(=O)c(C(=O)O)cn3-c2ccc(F)cc2)CC1
inactive: Potency [1] | Potency [2] | Potency [3] | outcome [5] | Potency [6] | Potency [7] | outcome [8] | outcome [17] | Potency [9] | Potency [11] | outcome [18] | Potency [13] | outcome [19] | Potency [14] | outcome [15]

O=C1OC(=O)C2CCCCC12 (stereo not drawn)
inactive: Potency [1] | Potency [2] | Potency [3] | Potency [4] | outcome [5] | Potency [6] | Potency [7] | outcome [8] | Potency [9] | Potency [11] | Potency [13] | Potency [14] | outcome [15] | outcome [16]

CN1CCC(=C2c3ccccc3CC(=O)c3sccc32)CC1
inactive: Potency [1] | Potency [2] | Potency [3] | Potency [4] | outcome [5] | Potency [7] | outcome [8] | outcome [17] | Potency [9] | outcome [10] | Potency [12] | outcome [18] | Potency [13] | outcome [19] | Potency [14] | outcome [15] | outcome [16]
